These results are taken from PMC9911399, “Two distinct binding modes provide the RNA-binding protein RbFox with extraordinary sequence specificity”.

To fix the notation:
B1: UGCUAAU (DNA:RNA)
RNA: GGGAGACCGGAAUUCAGAUUGUCCUGCUAAUUUAAAUCCCGUCGUAGCCACCA
DNA 1: CAATCTGAATTCCGGTCTCCC
DNA 2: TGGTGGCTACGACGGGATT
B2: AGCGUUA (DNA:RNA)
RNA: B1 RNA with U25A, U28G, A29U, A30U, U31A
DNA 1: CAATCTGAATTCCGGTCTCCC
DNA 2: TGGTGGCTACGACGGGATT
B3: GUGCUCG (DNA:RNA)
RNA: GGGAGACCGGAAUUCAGAUUGUCCGUGCUCGUUAAAUCCCGUCGUAGCCACCA
DNA 1: CAATCTGAATTCCGGTCTCCC
DNA 2: TGGTGGCTACGACGGGATT
B4: CUUACCA (DNA:RNA)
RNA: B3 RNA with G25C, G27U, C28A, U29C, G31A
DNA 1: CAATCTGAATTCCGGTCTCCC
DNA 2: TGGTGGCTACGACGGGATT
B5: GAGUGUA (DNA:RNA)
RNA: B3 RNA with U26A, C28U, U29G, C30U, G31A
DNA 1: CAATCTGAATTCCGGTCTCCC
DNA 2: TGGTGGCTACGACGGGATT
B6: CAGCCAU (DNA:RNA)
RNA: B3 RNA with G25C, U26A, U29C, C30A, G31U
DNA 1: CAATCTGAATTCCGGTCTCCC
DNA 2: TGGTGGCTACGACGGGATT
B7: UGUCCCG (DNA:RNA)
RNA: B3 RNA with G25U, U26G, G27U, U29C
DNA 1: CAATCTGAATTCCGGTCTCCC
DNA 2: TGGTGGCTACGACGGGATT
B8: UGUAUCC (DNA:RNA)
RNA: B3 RNA with G25U, U26G, G27U, C28A, G31C
DNA 1: CAATCTGAATTCCGGTCTCCC
DNA 2: TGGTGGCTACGACGGGATT
B9: UGUUGUA (DNA:RNA)
RNA: B1 RNA with C27U, A29G, A30U, U31A
DNA 1: CAATCTGAATTCCGGTCTCCC
DNA 2: TGGTGGCTACGACGGGATT
B10: UGUAUUG (DNA:RNA)
RNA: B3 RNA with G25U, U26G, G27U, C28A, C30U
DNA 1: CAATCTGAATTCCGGTCTCCC
DNA 2: TGGTGGCTACGACGGGATT
B11: UGUAUUA (DNA:RNA)
RNA: B1 RNA with C27U, U28A, A29U, A30U, U31A
DNA 1: CAATCTGAATTCCGGTCTCCC
DNA 2: TGGTGGCTACGACGGGATT
B12: UGUAUCG (DNA:RNA)
RNA: B3 RNA with G25U, U26G, G27U, C28A
DNA 1: CAATCTGAATTCCGGTCTCCC
DNA 2: TGGTGGCTACGACGGGATT
B13: GCUAGGC (DNA:RNA)
RNA: B3 RNA with U26C, G27U, C28A, U29G, C30G, G31C
DNA 1: CAATCTGAATTCCGGTCTCCC
DNA 2: TGGTGGCTACGACGGGATT
B14: UGCACAU (DNA:RNA)
RNA: B1 RNA with U28A, A29C
DNA 1: CAATCTGAATTCCGGTCTCCC
DNA 2: TGGTGGCTACGACGGGATT
B15: GACAGGU (DNA:RNA)
RNA: B1 RNA with U25G, G26A, U28A, A29G, A30G
DNA 1: CAATCTGAATTCCGGTCTCCC
DNA 2: TGGTGGCTACGACGGGATT
B16: AGUUAAU (DNA:RNA)
RNA: B1 RNA with U25A, C27U
DNA 1: CAATCTGAATTCCGGTCTCCC
DNA 2: TGGTGGCTACGACGGGATT
B17: UCGCGUC (DNA:RNA)
RNA: B3 RNA with G25U, U26C, U29G, C30U, G31C
DNA 1: CAATCTGAATTCCGGTCTCCC
DNA 2: TGGTGGCTACGACGGGATT
B18: UUGGGUG (DNA:RNA)
RNA: B3 RNA with G25U, C28G, U29G, C30U
DNA 1: CAATCTGAATTCCGGTCTCCC
DNA 2: TGGTGGCTACGACGGGATT
B19: UUGGGGG (DNA:RNA)
RNA: B3 RNA with G25U, C28G, U29G, C30G
DNA 1: CAATCTGAATTCCGGTCTCCC
DNA 2: TGGTGGCTACGACGGGATT
B20: CUUGUCC (DNA:RNA)
RNA: B3 RNA with G25C, G27U, C28G, G31C
DNA 1: CAATCTGAATTCCGGTCTCCC
DNA 2: TGGTGGCTACGACGGGATT
B21: UCGUGUC (DNA:RNA)
RNA: B1 RNA with G26C, C27G, A29G, A30U, U31C
DNA 1: CAATCTGAATTCCGGTCTCCC
DNA 2: TGGTGGCTACGACGGGATT
B22: UUGGGAA (DNA:RNA)
RNA: B3 RNA with G25U, C28G, U29G, C30A, G31A
DNA 1: CAATCTGAATTCCGGTCTCCC
DNA 2: TGGTGGCTACGACGGGATT
B23: GUGUGUC (DNA:RNA)
RNA: B3 RNA with C28U, U29G, C30U, G31C
DNA 1: CAATCTGAATTCCGGTCTCCC
DNA 2: TGGTGGCTACGACGGGATT
B24: CCUUGUC (DNA:RNA)
RNA: B1 RNA with U25C, G26C, C27U, A29G, A30U, U31C
DNA 1: CAATCTGAATTCCGGTCTCCC
DNA 2: TGGTGGCTACGACGGGATT
B25: UUGUGUG (DNA:RNA)
RNA: B3 RNA with G25U, C28U, U29G, C30U
DNA 1: CAATCTGAATTCCGGTCTCCC
DNA 2: TGGTGGCTACGACGGGATT
B26: UUGUGUC (DNA:RNA)
RNA: B3 RNA with G25U, C28U, U29G, C30U, G31C
DNA 1: CAATCTGAATTCCGGTCTCCC
DNA 2: TGGTGGCTACGACGGGATT
B27: UCGCGUG (DNA:RNA)
RNA: B3 RNA with G25U, U26C, U29G, C30U
DNA 1: CAATCTGAATTCCGGTCTCCC
DNA 2: TGGTGGCTACGACGGGATT
B28: UUGUCCC (DNA:RNA)
RNA: B3 RNA with G25U, C28U, U29C, G31C
DNA 1: CAATCTGAATTCCGGTCTCCC
DNA 2: TGGTGGCTACGACGGGATT
B29: AUGACGA (DNA:RNA)
RNA: B3 RNA with G25A, C28A, U29C, C30G, G31A
DNA 1: CAATCTGAATTCCGGTCTCCC
DNA 2: TGGTGGCTACGACGGGATT
B30: UACCUCG (DNA:RNA)
RNA: B3 RNA with G25U, U26A, G27C
DNA 1: CAATCTGAATTCCGGTCTCCC
DNA 2: TGGTGGCTACGACGGGATT
B31: UUUCACA (DNA:RNA)
RNA: B3 RNA with G25U, G27U, U29A, G31A
DNA 1: CAATCTGAATTCCGGTCTCCC
DNA 2: TGGTGGCTACGACGGGATT

Changes are numbered by the printed parent chain; changes in the protein carry UniProt numbers. Over roughly 16,000 sequences, “ka relative to ugcaugu” has its median near 0.096; the highest 2% begin near 0.35. The full list was thinned out, with the highest values kept by preference.

The target in this experiment is T1, RBFOX1 RRM RbFoxmut (Fox-RRM*) (Homo sapiens, UniProt Q9NWB1 109-208, R118D;E147R;N151S;E152T).
T1 sequence: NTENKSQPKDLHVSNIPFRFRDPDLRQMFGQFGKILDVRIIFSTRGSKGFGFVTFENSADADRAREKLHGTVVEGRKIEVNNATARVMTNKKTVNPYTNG
Nature of the experiment: EMSA; HiTS-Eq, 1 nM pool, 10 min; buffer printed only for the single-RNA assays: 10 mM Tris pH 7.5, 150 mM NaCl, 3.4 mM EDTA, 0.001% NP-40, 30 C. The settings on record: tags: His6 N-terminal (pET28a); label: 5' 32P. A digest of the protocol:
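A pool of RNA with 7 randomized nucleotides, 5′-radiolabelled and with DNA-annealed flanks, was equilibrated at 1 nM for 10 min in 50 µL with purified RbFox RRM, wild type or mutant, across increasing protein concentrations. Free RNA was separated by 8% native PAGE, excised, reverse-transcribed, barcoded by PCR and sequenced. Relative association constants were obtained from read-count changes of each RNA species versus the control reaction and normalised to the cognate motif.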
Consider B1, for which the binding signal is 0.0977 KA relative to UGCAUGU.

In the case of B2, the binding signal was 0.113 KA relative to UGCAUGU.

As to B3, the binding signal is 0.226 KA relative to UGCAUGU.

As for B4, the binding signal is 0.0834 KA relative to UGCAUGU.

In the case of B5, the binding signal was 0.258 KA relative to UGCAUGU.

As for B6, the binding signal is 0.0919 KA relative to UGCAUGU.

On to B7, for which the binding signal is 0.096 KA relative to UGCAUGU.

As for B8, the binding signal is 0.15 KA relative to UGCAUGU.

For B9, the binding signal is 0.307 KA relative to UGCAUGU.

Regarding B10, the binding signal was 0.691 KA relative to UGCAUGU.

As for B11, the binding signal was 0.175 KA relative to UGCAUGU.

Consider B12, for which the binding signal was 0.648 KA relative to UGCAUGU.

Regarding B13, the binding signal is 0.0891 KA relative to UGCAUGU.

With B14, the binding signal is 0.0893 KA relative to UGCAUGU.

For the molecule B15, the binding signal was 0.0716 KA relative to UGCAUGU.

As to B16, the binding signal is 0.0918 KA relative to UGCAUGU.

On to B17, for which the binding signal was 0.145 KA relative to UGCAUGU.

Take B18: the binding signal is 0.373 KA relative to UGCAUGU.

As for B19, the binding signal was 0.0724 KA relative to UGCAUGU.

For B20, the binding signal was 0.107 KA relative to UGCAUGU.

In the case of B21, the binding signal was 0.359 KA relative to UGCAUGU.

With B22, the binding signal was 0.14 KA relative to UGCAUGU.

For B23, the binding signal is 0.329 KA relative to UGCAUGU.

Turning to B24, the binding signal is 0.226 KA relative to UGCAUGU.

For the molecule B25, the binding signal was 0.491 KA relative to UGCAUGU.

As to B26, the binding signal was 0.357 KA relative to UGCAUGU.

As to B27, the binding signal is 0.153 KA relative to UGCAUGU.

B28: the binding signal was 0.0731 KA relative to UGCAUGU.

Take B29: the binding signal is 0.0609 KA relative to UGCAUGU.

Consider B30, for which the binding signal was 0.107 KA relative to UGCAUGU.

B31: the binding signal is 0.0896 KA relative to UGCAUGU.
